Measurements published in PubChem BioAssay AID1159580 (chemical genetic matrix, 2015).
Out of some 5,500 compounds screened, about 2,000 (36%) were called active. About 18% were inconclusive and are not listed. No stated cut-off is given here; in the data, active means normalized growth mostly below about 0.91 (no sharp cut-off); inconclusive means no clear call, values can overlap the other calls; inactive means mostly above about 0.92. Some of the results follow.

Assay: chemical genetic growth profiling, strain panel (AID 1159580);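 further: tested at 20 µM; growth read once vehicle control cultures reached saturation at 30 °C; 1 = growth at the plate median or of vehicle wells; lower values mean less growth of the strain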
Details: S. cerevisiae deletion strains, growth OD

Measured: normalized growth

COc1ccc(-c2cc(=O)c3c(OC)c(OC)c(OC)c(OC)c3o2)cc1
inactive: locus YAL021C, strain ccr4, hits give low values 0.996 | locus YAL030W, strain snc1, hits give low values 0.959 | locus YBR009C, strain hhf1, hits give low values 0.91 | locus YBR171W, strain sec66, hits give low values 0.961 | locus YBR279W, strain paf1, hits give low values 0.942 | locus YCL069W, strain vba3, hits give low values 0.934 | locus YCR088W, strain abp1, hits give low values 0.937 | locus YDL005C, strain med2, hits give low values 0.985 | locus YDL040C, strain nat1, hits give low values 0.975 | locus YDR001C, strain nth1, hits give low values 0.959 | locus YDR069C, strain doa4, hits give low values 0.981 | locus YDR159W, strain sac3, hits give low values 0.931 | locus YDR195W, strain ref2 1.05 | locus YDR297W, strain sur2, hits give low values 0.954 | locus YDR334W, strain swr1, hits give low values 0.938 | locus YEL003W, strain gim4, hits give low values 0.964 | locus YEL037C, strain rad23, hits give low values 0.99 | locus YER111C, strain swi4, hits give low values 0.978 | locus YFR010W, strain ubp6, hits give low values 0.967 | locus YGL167C, strain pmr1, hits give low values 0.972 | locus YGL173C, strain kem1, hits give low values 0.913 | locus YHR013C, strain ard1, hits give low values 0.887 | locus YHR027C, strain rpn1, hits give low values 0.974 | locus YHR030C, strain SLT2, hits give low values 1.02 | locus YHR079C, strain IRE1, hits give low values 1.02 | locus YJL092W, strain hpr5, hits give low values 0.946 | locus YJL095W, strain BCK1, hits give low values 0.984 | locus YJL115W, strain asf1, hits give low values 0.977 | locus YJL154C, strain vps35, hits give low values 0.996 | locus YJL164C, strain tpk1, hits give low values 0.933 | locus YJR066W, strain TOR1, hits give low values 0.964 | locus YKR026C, strain gcn3, hits give low values 0.974 | locus YKR091W, strain srl3, hits give low values 0.986 | locus YLL001W, strain dnm1, hits give low values 0.922 | locus YLL026W, hits give low values 0.968 | locus YLL041C, strain sdh2, hits give low values 0.973 | locus YLR113W, strain HOG1, hits give low values 0.96 | locus YLR258W, strain gsy2, hits give low values 0.944 | locus YLR357W, strain rsc2, hits give low values 0.924 | locus YLR384C, strain iki3, hits give low values 0.978 | locus YML120C, strain ndi1, hits give low values 0.948 | locus YMR125W, strain sto1, hits give low values 0.899 | locus YMR129W, hits give low values 0.978 | locus YMR231W, strain pep5, hits give low values 1.01 | locus YNL183C, strain NPR1, hits give low values 0.937 | locus YNL209W, strain ssb2, hits give low values 0.994 | locus YNL248C, strain rpa49, hits give low values 0.997 | locus YNL322C, strain KRE1 (second series), hits give low values 0.943 | locus YNR049C, strain mso1, hits give low values 0.985 | locus YOR001W, strain rrp6, hits give low values 0.962 | locus YOR070C, strain gyp1, hits give low values 0.961 | locus YOR080W, strain dia2, hits give low values 0.992 | locus YOR231W, strain MKK1, hits give low values 1.02 | locus YOR265W, strain rbl2, hits give low values 0.94 | locus YOR290C, strain snf2, hits give low values 0.886 | locus YPL106C, strain sse1, hits give low values 0.927 | locus YPL240C, strain hsp82, hits give low values 0.966 | locus YPL256C, strain CLN2, hits give low values 1.04
active: locus YAL026C, strain drs2, hits give low values 0.846 | locus YBL061C, strain skt5, hits give low values 0.792 | locus YBR023C, strain chs3, hits give low values 0.848 | locus YBR231C, strain swc5, hits give low values 0.795 | locus YCL011C, strain gbp2, hits give low values 0.907 | locus YCL016C, strain dcc1, hits give low values 0.911 | locus YCL061C, strain MRC1, hits give low values 0.918 | locus YDR137W, strain rgp1, hits give low values 0.705 | locus YDR335W, strain msn5, hits give low values 0.915 | locus YDR392W, strain spt3, hits give low values 0.248 | locus YEL061C, strain CIN8 (second series), hits give low values 0.874 | locus YER015W, strain faa2, hits give low values 0.912 | locus YER016W, strain bim1, hits give low values 0.898 | locus YER155C, strain BEM2 (second series), hits give low values 0.51 | locus YGL227W, strain vid30, hits give low values 0.87 | locus YGL240W, strain doc1, hits give low values 0.84 | locus YGL253W, strain hxk2, hits give low values 0.792 | locus YHR142W, strain chs7, hits give low values 0.54 | locus YJL095W, strain BCK1 (second series), hits give low values 0.899 | locus YJL129C, strain trk1, hits give low values 0.774 | locus YJL166W, strain qcr8, hits give low values 0.801 | locus YJL187C, strain SWE1, hits give low values 0.922 | locus YKL160W, strain elf1, hits give low values 0.887 | locus YLR027C, strain aat2, hits give low values 0.892 | locus YLR221C, strain rsa3, hits give low values 0.889 | locus YLR262C, strain YPT6 (second series), hits give low values 0.692 | locus YLR320W, strain mms22, hits give low values 0.635 | locus YLR342W, strain FKS1, hits give low values 0.904 | locus YLR370C, strain arc18, hits give low values 0.862 | locus YMR058W, strain fet3, hits give low values 0.845 | locus YMR205C, strain PFK2, hits give low values 0.78 | locus YNL071W, strain lat1, hits give low values 0.473 | locus YOR083W, strain WHI5, hits give low values 0.879 | locus YOR106W, strain vam3, hits give low values 0.837 | locus YOR270C, strain vph1, hits give low values 0.644 | locus YPL051W, strain arl3, hits give low values 0.882 | locus YPL078C, strain atp4, hits give low values 0.791
